From the supplement of paper PMC7156485

Experiments:
Conditions in all cases: concentration: 10 µM; 24 h
[1] = system: HCC1569; test: cell number relative to DMSO (% of DMSO); higher = more cells (less growth inhibition / toxicity)
Procedure, shortened: (§1)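 Cells were seeded at 800 per well in 384-well plates with RPMI containing 10% FBS; both HCC1569 and TDF lines were used. Compounds were added at 10 µM for 24 h at 37 °C, in triplicate, before fixation in 3.7% formaldehyde and staining with a rabbit anti-H1.0 antibody, an AlexaFluor 647 secondary and DAPI. H1.0 nuclear intensity or cell number is reported as percent of the plate control using the median of replicates, and HCC1569 values were smoothed for positional effects.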

[2] = system: TDF; test: as above
Procedure, shortened: as §1

[3] = system: TDF; test: H1.0 immunofluorescence intensity relative to DMSO (% of DMSO); higher = stronger H1.0 induction, active = 120 or more
Procedure, shortened: as §1

[4] = system: HCC1569; test: H1.0 immunofluorescence intensity relative to DMSO (% of DMSO); higher = stronger H1.0 induction, active = 140 or more
Procedure, shortened: as §1
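Throughout, for H1.0 immunofluorescence intensity relative to DMSO: TDF is a line of transformed human dermal fibroblasts of mesenchymal origin.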
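Throughout, for cell number relative to DMSO: TDF denotes transformed human dermal fibroblasts of mesenchymal origin.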

| Compound | cell number [1] | cell number [2] | H1.0 immunofluorescence intensity [3] | H1.0 immunofluorescence intensity [4] |
| --- | --- | --- | --- | --- |
| CCCCCCCCCCCC=CCC=CCCCC(=O)O [Eicosa-5,8-dienoic acid (20:2 n-12)] | 101 | 99.6 | 96.8 (inactive) | 105 (inactive) |
| CC(C)COCC(CN(Cc1ccccc1)c1ccccc1)N1CCCC1.Cl (configuration not stated) [Bepridil.HCl] | 102 | 103 | 93.1 (inactive) | 99.1 (inactive) |
| O=C(NC(Cc1ccccc1)C(=O)CCl)OCc1ccccc1 [Z-L-Phe chloromethyl ketone] | 54.9 | 52.5 | 120 (inactive) | 116 (inactive) |
| CCC1(O)CC(OC2CC(N(C)C)C(OC3CC(O)C(OC4CCC(=O)C(C)O4)C(C)O3)C(C)O2)c2c(cc3c(c2O)C(=O)c2c(O)cccc2C3=O)C1C(=O)OC (configuration not stated) [Aclarubicin] | 83.2 | 55.5 | 129 (active) | 210 (active) |
| COc1ccc(Nc2nc(N)nc(CN3CCCCC3)n2)cc1 | 102 | 90.5 | 96.9 (inactive) | 94.5 (inactive) |
| S=C(NCc1ccc2c(c1)OCO2)N1CCN(c2ncnc3c2oc2ccccc23)CC1 | 65.5 | 72.6 | 103 (inactive) | 132 (inactive) |
| Nc1nc(Cl)nc2c1ncn2C1OC(COP(=O)([O-])OP(=O)([O-])OP(=O)([O-])[O-])C(O)C1O.[Na+].[Na+].[Na+].[Na+] (configuration not stated) [2-Chloroadenosine triphosphate tetrasodium] | 102 | 99 | 89.5 (inactive) | 83.9 (inactive) |
| CC=C(C)C(=O)OC1CC(C)=CC(=O)C2(C)CCC(O)(C(C)C)C12 (configuration not stated) [Lapidin] | 104 | 102 | 95.4 (inactive) | 93.9 (inactive) |
